Laboratory results as given in article PMC4336329 (PLoS ONE, 2015).
The campaign covered roughly 310,000 compounds. About 14,000 (4.5%) showed an effect of 50% or more. Effects have a minus sign here. For the sample, strong results were picked, then their nearest neighbours and some compounds at random.

molecular target: human ether-à-go-go-related gene (hERG) potassium channel (human, UniProt Q12809); assay: primary screen, population patch clamp on CHO cells stably expressing hERG; higher = less effect of the substance
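Also: peak tail current of the secondary pulse compared with the same well before compound.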

human ether-à-go-go-related gene (hERG) potassium channel, sequence (Q12809 whole entry, looked up): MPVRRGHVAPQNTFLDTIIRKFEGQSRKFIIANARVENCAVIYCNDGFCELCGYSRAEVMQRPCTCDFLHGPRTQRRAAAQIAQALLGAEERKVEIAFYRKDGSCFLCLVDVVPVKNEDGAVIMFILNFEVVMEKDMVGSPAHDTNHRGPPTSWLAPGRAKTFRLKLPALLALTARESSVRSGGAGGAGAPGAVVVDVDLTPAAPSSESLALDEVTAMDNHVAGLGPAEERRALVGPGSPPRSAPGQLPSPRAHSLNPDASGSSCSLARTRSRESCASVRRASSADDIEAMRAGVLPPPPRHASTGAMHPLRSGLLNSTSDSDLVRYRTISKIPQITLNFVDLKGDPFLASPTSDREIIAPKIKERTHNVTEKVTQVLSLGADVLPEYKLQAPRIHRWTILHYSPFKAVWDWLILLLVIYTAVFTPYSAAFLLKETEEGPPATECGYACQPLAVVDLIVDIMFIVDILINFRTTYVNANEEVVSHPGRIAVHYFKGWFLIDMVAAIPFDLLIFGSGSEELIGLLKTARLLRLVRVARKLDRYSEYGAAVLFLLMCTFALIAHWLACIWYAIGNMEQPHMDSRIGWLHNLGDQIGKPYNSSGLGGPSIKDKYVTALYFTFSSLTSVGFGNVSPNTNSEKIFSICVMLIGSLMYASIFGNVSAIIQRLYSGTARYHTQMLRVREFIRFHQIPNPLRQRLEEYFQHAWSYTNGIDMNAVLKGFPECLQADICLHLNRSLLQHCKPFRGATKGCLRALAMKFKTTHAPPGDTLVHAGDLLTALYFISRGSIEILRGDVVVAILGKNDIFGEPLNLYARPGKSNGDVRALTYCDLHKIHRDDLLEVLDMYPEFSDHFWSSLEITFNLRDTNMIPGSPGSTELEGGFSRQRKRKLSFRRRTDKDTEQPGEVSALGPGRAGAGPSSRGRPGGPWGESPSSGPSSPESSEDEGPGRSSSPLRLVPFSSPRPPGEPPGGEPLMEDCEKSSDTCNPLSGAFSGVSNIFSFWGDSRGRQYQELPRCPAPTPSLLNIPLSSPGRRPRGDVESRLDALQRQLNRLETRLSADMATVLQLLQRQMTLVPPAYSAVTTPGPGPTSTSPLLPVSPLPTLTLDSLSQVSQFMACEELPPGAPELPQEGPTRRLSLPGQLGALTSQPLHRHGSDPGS

| Compound | hERG current change (%, negative = inhibition) at 10uM [%] |
| --- | --- |
| O=C(NCCSCc1c(F)cccc1Cl)c1ccc(CN2CCOCC2)cc1 | -26.9 |
| O=C(NC(=S)Nc1ccc(CN2CCCCC2)cc1)c1cccc(OCc2ccccc2)c1 | -5.83 |
| COc1cc(C(=O)Nc2ccc(S(=O)(=O)N3CCc4ccccc43)cc2)cc(OC)c1OC | -4.14 |
| CCCCN(C(=O)Nc1ccc(Cl)cc1)C1CCN(C(C)=O)CC1 | -46 |
| FC(F)(F)c1cnc(Oc2ccccc2-c2nnc(-c3ccc(Cl)cc3)o2)c(Cl)c1 | -1.52 |
| CCS(=O)(=O)c1ccc(O)c(NC(=O)COc2ccc(Br)cc2)c1 | -3.73 |
| O=C(Nc1ccc2nsnc2c1)N1CCCCC1 | 22.2 |
| C/C(=N\NC(=O)COc1ccc(C)cc1C(C)C)c1ccc(-n2ccnc2)cc1 | -33.4 |
| Cc1cccc2nc(CSc3nnnn3-c3ccccc3)cn12 | -41.5 |
| COc1ccc(C(=O)N2CCN(c3ncccn3)CC2)cc1S(=O)(=O)N1CCOCC1 | 6.96 |
| CC1(C)Cc2c(c(N3CCOCC3)nc3sc(-c4ccc(C(=O)O)o4)c(N)c23)CO1 | -15.2 |
| FC(F)(F)COc1nc(N/N=C/c2cccnc2)nc(N2CCCCC2c2ccccn2)n1 (stereo not drawn) | -60.8 |
| CSc1cccc(NC(=O)C2CCN(S(=O)(=O)c3cnc[nH]3)CC2)c1 | 9.39 |
| CCN(CC)S(=O)(=O)c1ccc(OC)c(NC(=O)c2ccc([N+](=O)[O-])cc2)c1 | -34.9 |
| Cc1ccc(OCCCC(=O)Nc2ccc(Br)cc2)cc1 | 17.2 |
| CCCC(c1nnnn1Cc1ccc(F)cc1)N1CCN(C2CCCCC2)CC1.Cl (stereo not drawn) | -62.4 |
| O=C(Nc1cccc(-c2cscn2)c1)C1CCN(Cc2ccc(CO)o2)CC1 | -3.02 |
| CN(C)C(C)(C)C#CCCCCC#CC(C)(C)N(C)C | 16.5 |
| O=C(COc1ccc2c(c1)OCO2)Nc1cccc(F)c1 | 19.8 |
| Cc1ccc(N(C(=O)C2CCCO2)C2C=CS(=O)(=O)C2)cc1Cl (stereo not drawn) | -4.44 |
| COc1ccc(NC(=O)CSc2nnc(-c3cccnc3)n2C)cc1 | 8.3 |
| CCCCN(CC)CCCNC(=O)c1cc2c(=O)[nH]c3ccccc3c2s1 | -0.682 |
| Cc1ccc(N2CC(C(=O)Nc3ccc(C)c(S(=O)(=O)N(C)C)c3)CC2=O)cc1 (stereo not drawn) | -25.2 |
| CCOC(=O)c1cnc(SCC(=O)Nc2sc(C)c(C)c2C#N)nc1N | 14.2 |

| Compound | hERG current change (%, negative = inhibition) at 10uM [%] |
| --- | --- |
| CCN(CC)C(=O)C(=O)c1ccn(-c2c(C)csc2C(=O)OC)c1 | -9.5 |
| Cc1cc2cc(CN(Cc3cccs3)C(=S)NCc3ccco3)c(=O)[nH]c2cc1C | -13.9 |
| CCOc1ccc(CNn2nnnc2N)cc1 | -6.35 |
| CC1CCCN(CC(=O)Nc2ccc(S(=O)(=O)N3CCCCCC3)cc2)C1 (stereo not drawn) | -66.8 |
| CN(C(=O)COC(=O)c1cc(-c2ccccc2Cl)nc2ccccc12)C1CCS(=O)(=O)C1 (stereo not drawn) | -30.9 |
| CCc1nc(OCCN(CC)CC)c2oc3ccccc3c2n1.Cl | -58.9 |
| CC(=O)Nc1ccc(S(=O)(=O)N2CCN=C2SCc2ccc(C)cc2)cc1 | -12 |
| O=C(NC1CC2CCCC(C1)N2Cc1ccccc1)c1cccc(F)c1 (stereo not drawn) | -56.8 |
| COc1ccc(N(Cc2cc3cc(OC)ccc3[nH]c2=O)S(=O)(=O)c2ccc(NC(C)=O)cc2)cc1 | 5.64 |
| COc1cc(CNCCc2ccccc2)ccc1OCc1ccc(Cl)nc1.Cl | -39.5 |
| CCc1cc2c(=O)nc3n(c2s1)Cc1ccccc1/C3=C(/O)c1cccc([N+](=O)[O-])c1 | -4.6 |
| COc1ccccc1N1CCN(C(=O)c2cc(=O)c3cc(C)cc(C)c3o2)CC1 | -27.3 |
| COc1ccc2c(c1)c(C(O)CN1CCC(Cc3ccccc3)CC1)c(C)n2C (stereo not drawn) | -71 |
| CN(CC#CCC(c1ccccc1)c1ccccc1)C(C)(C)C.Cl | -83.3 |
| O=C(CSc1n[nH]c(=O)n1Cc1ccco1)c1ccc2c(c1)OCCO2 | 15 |
| O=C(Nc1cc(S(=O)(=O)N2CCCCC2)ccc1Cl)c1ccncc1 | -50.2 |
| Cc1ccc(CN2CCN(CC(=O)NC(C)CCc3ccccc3)C2=O)cc1 (stereo not drawn) | -20.6 |
| C/C(=N\N=C1\NC(=O)CC(C(=O)O)S1)c1ccc(F)cc1 (stereo not drawn) | 0.193 |
| CC(NS(=O)(=O)c1ccccc1)C(c1cccs1)N1CCN(C)CC1 (stereo not drawn) | 5.5 |
| O=C(CSc1n[nH]c(-c2ccncc2)n1)Nc1ccc(Br)cc1 | -2.1 |
| Cc1cccc(CS(=O)(=O)Cc2ccc(C(=O)NCCCN3CCOCC3)o2)c1 | -12.6 |
| CCOC(=O)C1CCN(S(=O)(=O)c2ccc3c(c2)CCN3C(=O)C2CCC2)CC1 | 14.1 |
| O=C(NCc1ccncc1)C1CCCN(S(=O)(=O)c2ccc(Br)cc2)C1 (stereo not drawn) | -77.5 |
| Brc1ccc(OCCCN2CCOCC2)cc1.O=C(O)C(=O)O | -28.1 |

| Compound | hERG current change (%, negative = inhibition) at 10uM [%] |
| --- | --- |
| CCCC(=O)N(c1ccc(C(=O)O)cc1)c1nc(-c2ccccc2)c(C)s1 | 14.2 |
| CCCCSc1cc(C)nc(N)n1 | -1.73 |
| O=C(/C(=C/O)N=Nc1ccccc1)c1ccncc1 | -12.1 |
| Cc1ccc(C)c(NC(=O)CCNS(=O)(=O)c2ccc3[nH]c(=O)oc3c2)c1 | 11.4 |
| O=C(COc1ccc(F)c(Cl)c1)N1CCN(c2ccccn2)CC1 | -55.3 |
| Cc1cc(F)ccc1S(=O)(=O)N1CCCOC1CNC(=O)C(=O)NCc1cccnc1 (stereo not drawn) | 7.92 |
| COC(=O)C(C#N)c1nc2ccccc2nc1N1CCCC1 (stereo not drawn) | -0.357 |
| COc1ccc(/C=N/NC(=O)c2ccncc2)cc1Cn1nc([N+](=O)[O-])c(Br)c1C | -49.4 |
| Cc1ccc2c(c1)c1c3n2CCN=C3CCC1.Cl | -76.3 |
| Cc1ccc(S(=O)(=O)N2CCN(C(=O)CN3C(=O)NC4(CCCCC4)C3=O)CC2)c(C)c1 | 1.52 |
| COc1ccccc1CNC(=O)COC(=O)c1cc(=O)[nH]c2ccccc12 | 1.03 |
| CC(=O)Cc1ccccc1OC(=O)c1ccco1 | 23.6 |
| COc1ccc(Nc2cc(C)nc(N3CCOCC3)n2)cc1 | -12.2 |
| CCOC(=O)c1sc(NC(=O)c2ccc3nc[nH]c3c2)nc1C | 8.25 |
| CCCc1[nH]nc2c1C1(C(=O)N(CC)c3ccccc31)C(C#N)=C(N)O2 (stereo not drawn) | -6.38 |
| CCOC(=O)c1c(C)n(C)c2ccc(OCC(N)=O)cc12 | 7.9 |
| CCOC(=O)N1CCN(C(=O)c2cc3cc(OC)c(OC)cc3[nH]2)CC1 | 5.96 |
| CCc1cccc(OCCOCCN2CCCC2)c1.O=C(O)C(=O)O | -46.1 |
| COc1cc(CN2CCC(C(=O)NCCC(C)C)CC2)ccc1OCc1ccccc1.O=C(O)C(=O)O | -67.8 |
| Cc1cccc(NC(=S)N(CCCN2CCCC2)Cc2cccn2Cc2ccc(Cl)cc2)c1 | -71.8 |
| O=C(c1cccc(S(=O)(=O)N2CCOCC2)c1)N(CCO)Cc1ccccc1 | -19.8 |
| Cc1cc(NC(=O)CN2CCN(S(=O)(=O)c3ccc(Cl)cc3)CC2)no1 | -15.4 |
| Cc1ccc(C)c(Cn2c3ccccc3c3cnn(CC(=O)NCCN4CCOCC4)c(=O)c32)c1 | -45 |
| CCCc1cc(=O)oc2cc(OCC(=O)NCCCn3ccnc3)c(Cl)cc12 | -72.3 |

| Compound | hERG current change (%, negative = inhibition) at 10uM [%] |
| --- | --- |
| Fc1cccc(NC(=S)Nc2ccc(Br)cc2)c1 | 10.3 |
| CCc1ccc(OCC(=O)NC(=S)Nc2ccc(C)cc2C)c(Br)c1 | 7.39 |
| Cc1ccc(NC(=O)C(Cc2ccccc2)n2cccc2)cc1 (stereo not drawn) | 3.37 |
| CCOc1ccc(Nc2oc(-c3ccco3)nc2C#N)cc1 | -1.69 |
| COc1ccc(NC(=O)CSc2c3c(nc4ccccc24)CCCC3)c(OC)c1 | -47.5 |
| Cc1cccc2sc(N(CCCN(C)C)C(=O)COc3ccc(Cl)cc3)nc12.Cl | -60.5 |
| COC(=O)[C@@]1(Cc2ccc(OC)cc2)[C@H]2c3cc(C(=O)N(C)C)n(CCSCCO)c3C[C@H]2CN1C(=O)c1ccccc1 | -18.4 |
| CN1CCC(=NOc2ccc([N+](=O)[O-])cc2)CC1 | -74.8 |
| CCOC(=O)CNC(=S)N(Cc1ccccc1F)C1CCCCC1 | -73 |
| C#CCOCCOCCOCCNc1nc(N2CCOCC2)nc(N2CCN(C(=O)[C@H]([C@@H](C)CC)n3cc(CCC[NH+]=C(N)N)nn3)CC2)n1.[Cl-] | -0.117 |
| Cc1nonc1NC(=O)OC1CCCCC1 | 1.97 |
| CCN(Cc1nc(-c2ccc(OC)c(OC)c2)no1)C(=O)c1ccc2c(c1)OCO2 | 5.32 |
| COCCN(C(=O)COC(=O)c1sccc1C)c1c(N)n(Cc2ccccc2)c(=O)[nH]c1=O | 15.4 |
| CC(=O)c1ccc(S(=O)(=O)N2CCN(C(=O)c3ccc(-n4cncn4)c([N+](=O)[O-])c3)CC2)cc1 | -19.7 |
| Cn1c(SCC(=O)Nc2ccc(F)cc2)nc2c(c1=O)SCC2 | -6.44 |
| CCCCCCn1c(CN2CCN(CCO)CC2)nc2c1c(=O)n(C)c(=O)n2C | -38.3 |
| Cc1ccc(-n2c(O)c(C=NCCN3CCNCC3)c(=O)[nH]c2=S)cc1 | 22 |
| Cc1cc(C)nc(-n2nc(C)cc2NC(=O)CN2CCCC2)n1 | -34.1 |
| CC(C)CCN(C(=O)c1ccc(N2CCCC2=O)cc1)c1c(N)n(Cc2ccccc2)c(=O)[nH]c1=O | 12.2 |
| Cc1ccc(C)c(OCCC(=O)NCCc2ccc(S(N)(=O)=O)cc2)c1 | 10.7 |
| CC(Sc1ccccc1)C(=O)N(CCC#N)Cc1cccnc1 (stereo not drawn) | 6.64 |
| CC1CCN(CC(=O)c2cccc(C(F)(F)F)c2)CC1.O=C(O)C(=O)O | 7.63 |
| O=C(CN1CCN(C(=O)c2ccccc2)CC1)Nc1ncc(Br)cc1Br | -78.1 |
| COc1ccc(OCC(O)CN2CCC(CN3C(=O)c4cccc5cccc(c45)C3=O)CC2)cc1.Cl (stereo not drawn) | -59.1 |
